Measurements from PubChem BioAssay AID1159580 (chemical genetic matrix, 2015).
Where “and” joins values, the source holds several entries; their conditions need not be identical. Identical values can stand only once. In all, about 5,500 compounds went through this assay and about 2,000 (36%) were called active. Another 18% or so got no clear call; they are omitted. No stated cut-off is given here; in the data, active means normalized growth mostly below about 0.91 (no sharp cut-off); inconclusive means no clear call, values can overlap the other calls; inactive means mostly above about 0.92. The list shows a part of the results.

Assay: chemical genetic growth profiling, strain panel (AID 1159580);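 further: tested at 20 µM; growth read once vehicle control cultures reached saturation at 30 °C; 1 = growth at the plate median or of vehicle wells; lower values mean less growth of the strain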
Conditions: S. cerevisiae deletion strains, growth OD

Measured: normalized growth

NC(=O)c1cccc(N)c1
inactive: locus YAL013W, strain DEP1, active compounds read low 1 and 1.01 | locus YAL021C, strain ccr4, active compounds read low 0.979 | locus YAL026C, strain drs2, active compounds read low 0.97 | locus YAL030W, strain snc1, active compounds read low 0.992 | locus YAL040C, strain CLN3, active compounds read low 1 | locus YBL061C, strain skt5, active compounds read low 0.977 | locus YBR009C, strain hhf1, active compounds read low 0.998 | locus YBR021W, strain FUR4, active compounds read low 0.968 | locus YBR023C, strain chs3, active compounds read low 0.981 | locus YBR171W, strain sec66, active compounds read low 0.962 | locus YBR229C, strain ROT2, active compounds read low 1 | locus YBR231C, strain swc5, active compounds read low 0.967 | locus YBR279W, strain paf1, active compounds read low 0.99 | locus YCL011C, strain gbp2, active compounds read low 0.957 | locus YCL016C, strain dcc1, active compounds read low 0.988 | locus YCL029C, strain bik1, active compounds read low 1 | locus YCL061C, strain MRC1 (second series), active compounds read low 1 | locus YCL069W, strain vba3, active compounds read low 0.962 | locus YCR088W, strain abp1, active compounds read low 0.972 | locus YDL005C, strain med2, active compounds read low 0.969 | locus YDL035C, strain GPR1, active compounds read low 1 | locus YDL040C, strain nat1, active compounds read low 0.988 | locus YDL074C, strain BRE1, active compounds read low 1.01 | locus YDL101C, strain DUN1, active compounds read low 1.01 | locus YDL134C, strain PPH21, active compounds read low 0.999 | locus YDL185W, strain tfp1, active compounds read low 1.01 | locus YDL192W, strain arf1, active compounds read low 0.999 | locus YDR001C, strain nth1, active compounds read low 0.979 | locus YDR069C, strain doa4, active compounds read low 0.966 | locus YDR101C, strain arx1, active compounds read low 0.987 | locus YDR137W, strain rgp1, active compounds read low 0.976 | locus YDR150W, strain NUM1, active compounds read low 1.01 | locus YDR159W, strain sac3, active compounds read low 0.965 | locus YDR162C, strain NBP2, active compounds read low 1 | locus YDR195W, strain ref2 0.958 | locus YDR297W, strain sur2, active compounds read low 0.98 | locus YDR318W, strain mcm21, active compounds read low 0.985 | locus YDR334W, strain swr1, active compounds read low 0.96 | locus YDR335W, strain msn5, active compounds read low 0.97 | locus YDR363W, strain ESC2, active compounds read low 1 | locus YDR388W, active compounds read low 0.993 | locus YDR392W, strain spt3, active compounds read low 0.965 | locus YDR502C, strain sam2, active compounds read low 1.01 | locus YEL003W, strain gim4, active compounds read low 0.979 | locus YEL037C, strain rad23, active compounds read low 0.969 | locus YEL061C, strain CIN8 (second series), active compounds read low 0.954 | locus YEL061C, strain CIN8, active compounds read low 1.01 | locus YER002W, strain NOP16, active compounds read low 1.02 | locus YER015W, strain faa2, active compounds read low 0.983 | locus YER016W, strain bim1, active compounds read low 0.977 | locus YER110C, active compounds read low 0.996 | locus YER111C, strain swi4, active compounds read low 0.966 | locus YER155C, strain BEM2 (second series), active compounds read low 0.965 | locus YER155C, strain BEM2, active compounds read low 0.99 | locus YER167W, strain BCK2, active compounds read low 1 | locus YFR010W, strain ubp6, active compounds read low 0.968 | locus YGL078C, strain dbp3, active compounds read low 1 | locus YGL086W, strain mad1, active compounds read low 0.988 | locus YGL167C, strain pmr1, active compounds read low 0.981 | locus YGL173C, strain kem1, active compounds read low 0.984 | locus YGL227W, strain vid30, active compounds read low 0.966 | locus YGL240W, strain doc1, active compounds read low 0.969 | locus YGL248W, strain PDE1, active compounds read low 1 | locus YGL253W, strain hxk2, active compounds read low 0.963 | locus YGR078C, strain PAC10, active compounds read low 1 and 1.05 | locus YGR135W, strain pre9, active compounds read low 0.986 | locus YGR229C, strain SMI1, active compounds read low 1.01 | locus YGR252W, strain gcn5, active compounds read low 0.978 | locus YHR013C, strain ard1, active compounds read low 0.972 | locus YHR027C, strain rpn1, active compounds read low 0.974 | locus YHR030C, strain SLT2, active compounds read low 1.01 | locus YHR079C, strain IRE1 (second series), active compounds read low 0.994 | locus YHR094C, strain hxt1, active compounds read low 0.998 | locus YHR129C, strain ARP1, active compounds read low 1 | locus YHR142W, strain chs7, active compounds read low 0.968 | locus YHR200W, strain rpn10, active compounds read low 0.993 | locus YIL066C, strain RNR3, active compounds read low 1 | locus YIL073C, strain SPO22, active compounds read low 1.02 | locus YIL125W, strain kgd1, active compounds read low 0.996 | locus YIR030C, strain dcg1, active compounds read low 0.996 | locus YJL092W, strain hpr5, active compounds read low 0.954 | locus YJL095W, strain BCK1 (second series), active compounds read low 0.979 | locus YJL095W, strain BCK1, active compounds read low 1 | locus YJL115W, strain asf1, active compounds read low 0.966 | locus YJL129C, strain trk1, active compounds read low 0.965 | locus YJL134W, strain LCB3, active compounds read low 1 | locus YJL154C, strain vps35, active compounds read low 0.979 | locus YJL164C, strain tpk1, active compounds read low 1 | locus YJL166W, strain qcr8, active compounds read low 1.01 | locus YJL168C, strain set2, active compounds read low 0.99 | locus YJL187C, strain SWE1 (second series), active compounds read low 1.01 | locus YJL187C, strain SWE1, active compounds read low 0.968
